Source: PubChem
CYP2C9 act = CYP2C9 (human) activation; P11712; recombinant CYP2C9, luciferin-H conversion, luminescence; hits give high values; factor 1 = untreated enzyme, 0 = blocked; activation factor at 5 µM; hit rate 1.4% among 96,000; AID 1024;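 active = activation factor of 2 or more for CYP2C9 at a 5 µM dose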
CYP2C9 inh = inhibitors of human CYP2C9; P11712; CYP2C9 Supersomes, luciferin-H conversion, luminescence; inhibition, % at 5 µM; hit rate 20% among 96,000; AID 777;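 active = blocking of liver enzyme CYP2C9 beyond about 50% at 5 µM, limit read from the data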
Mac1 fbg inh = blocks human CD11b/CD18 adhesion to fibrinogen; K562 CD11b/CD18 adhesion to fibrinogen, ATPlite luminescence; Mn2+ added to activate the integrin; AID 1497; hit rate 0.54% among 93,000; inhibition, % at 10 µM;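 active = primary inhibition of 50% or more at 10 µM, then 40% or more on retest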
Target sequence (P05107 whole entry, looked up, other chains not shown): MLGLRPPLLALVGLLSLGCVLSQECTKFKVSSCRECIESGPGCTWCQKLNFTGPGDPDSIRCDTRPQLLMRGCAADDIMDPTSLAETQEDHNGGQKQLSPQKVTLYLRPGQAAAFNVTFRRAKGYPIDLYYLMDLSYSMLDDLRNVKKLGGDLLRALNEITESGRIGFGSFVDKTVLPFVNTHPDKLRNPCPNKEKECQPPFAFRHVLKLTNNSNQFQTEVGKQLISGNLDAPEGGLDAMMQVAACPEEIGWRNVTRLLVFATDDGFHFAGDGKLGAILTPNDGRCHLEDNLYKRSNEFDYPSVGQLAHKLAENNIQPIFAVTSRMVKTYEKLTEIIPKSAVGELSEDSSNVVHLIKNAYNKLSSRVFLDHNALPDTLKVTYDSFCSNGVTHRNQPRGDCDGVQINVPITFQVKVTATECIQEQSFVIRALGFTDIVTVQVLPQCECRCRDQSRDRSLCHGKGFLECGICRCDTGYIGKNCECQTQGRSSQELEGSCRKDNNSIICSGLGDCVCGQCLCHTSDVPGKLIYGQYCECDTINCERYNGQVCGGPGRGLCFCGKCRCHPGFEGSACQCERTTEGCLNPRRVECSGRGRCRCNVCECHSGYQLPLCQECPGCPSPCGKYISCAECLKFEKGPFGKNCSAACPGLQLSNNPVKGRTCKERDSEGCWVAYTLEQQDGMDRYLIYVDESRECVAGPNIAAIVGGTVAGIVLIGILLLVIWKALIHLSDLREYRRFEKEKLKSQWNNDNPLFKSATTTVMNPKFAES
CYP2C19 inh = human CYP2C19 inhibition | P33261 | CYP2C19 Supersomes, luciferin-H EGE luminescence, 30 min | inhibition, % at 5 µM | hit rate 21% among 96,000;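 active = CYP2C19 inhibition above a set limit at 5 µM in the primary screen, cut at about 50% in these data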
CD11b adhes enh = enhancers of human CD11b/CD18 binding to fibrinogen; hit rate 0.07% among 93,000; P05107+P11215; activation, % at 10 µM; AID 1499; K562 CD11b/CD18 adhesion to fibrinogen, ATPlite luminescence;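 active = 10 µM primary screen giving 50% or more activity, confirmed by 40% or more on retest at that dose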
CYP2C19 activ = increases human CYP2C19 enzyme activity | P33261 | recombinant CYP2C19, luciferin-H EGE luminescence; hits give high values; 0 = fully inhibited enzyme, 1 = untreated enzyme | activation factor at 5 µM | 96,000 tested, under 10 active | AID 1025;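 active = activation factor of at least 2 at 5 µM in the primary screen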
Numbers stand for hits. A selection: hits, their analogues and other compounds. The true share with any hit is near 28%.

For CCCn1nc(NC(=O)c2cccs2)c2cc3ccccc3nc21 the results were CYP2C9 act inactive, CYP2C9 inh inactive, CYP2C19 inh inactive and CYP2C19 activ inactive.
Screening CN(C)S(=O)(=O)c1ccc(Oc2ccccc2)cc1 returned CYP2C9 act inactive, CYP2C9 inh 58.2, Mac1 fbg inh inactive, CYP2C19 inh inactive, CD11b adhes enh inactive and CYP2C19 activ inactive.
`C=CCNC(=O)CC(C)C(CCCCC)C(=O)O` (stereo not drawn) gave CYP2C9 act inactive, CYP2C9 inh inactive, Mac1 fbg inh inactive, CYP2C19 inh inactive, CD11b adhes enh inactive and CYP2C19 activ inactive.
For COc1ccc(C(=O)/C=C(\N)C(F)(F)F)c(O)c1 the results were CYP2C9 act inactive, CYP2C9 inh inactive, Mac1 fbg inh inactive, CYP2C19 inh 60, CD11b adhes enh inactive and CYP2C19 activ inactive.
Screening COc1ccc(S(=O)(=O)CCC(=O)O)cc1 returned CYP2C9 act inactive, CYP2C9 inh inactive, Mac1 fbg inh inactive, CYP2C19 inh inactive, CD11b adhes enh inactive and CYP2C19 activ inactive.
COc1ccccc1N1CCN(S(=O)(=O)c2cnc[nH]2)CC1 was read as CYP2C9 act inactive, CYP2C9 inh 100, Mac1 fbg inh inactive, CYP2C19 inh 95, CD11b adhes enh inactive and CYP2C19 activ inactive.
For CCN1CCN(C(=O)c2ccc(Cl)c(S(=O)(=O)N3CCOCC3)c2)CC1 the results were CYP2C9 act inactive, CYP2C9 inh inactive, Mac1 fbg inh inactive, CYP2C19 inh inactive, CD11b adhes enh inactive and CYP2C19 activ inactive.
Screening Cc1ccc(C(=O)NC(NC(=O)c2ccc(C)cc2)c2cccc([N+](=O)[O-])c2)cc1 returned Mac1 fbg inh inactive and CD11b adhes enh inactive.
For O=C(c1ccccc1)N(Cc1ccco1)C1CCS(=O)(=O)C1 (stereo not drawn) the results were CYP2C9 act inactive, CYP2C9 inh inactive, CYP2C19 inh inactive and CYP2C19 activ inactive.
Screening CCCCC(SCC(=O)Nc1ccccc1)C(=O)O (stereo not drawn) returned CYP2C9 act inactive, CYP2C9 inh 70, Mac1 fbg inh inactive, CYP2C19 inh inactive, CD11b adhes enh inactive and CYP2C19 activ inactive.
`O=C(CSc1ncn[nH]1)Nc1ccccc1-c1ccccc1` gave CYP2C9 act inactive, CYP2C9 inh inactive, Mac1 fbg inh inactive, CYP2C19 inh inactive, CD11b adhes enh inactive and CYP2C19 activ inactive.
For CCOc1ccc(-c2nnn(CC(=O)c3ccc4c(c3)OCCO4)n2)cc1 the results were CYP2C9 act inactive, CYP2C9 inh inactive, Mac1 fbg inh inactive, CYP2C19 inh inactive, CD11b adhes enh inactive and CYP2C19 activ inactive.
`CCN1CCN(C(=O)C2CCN(C(=O)c3cc4sccc4n3CC)CC2)CC1` gave CYP2C9 act inactive, CYP2C9 inh inactive, Mac1 fbg inh inactive, CYP2C19 inh inactive, CD11b adhes enh inactive and CYP2C19 activ inactive.
Screening CCC(Oc1ccc2c(c1)C(=O)CC(C)(C)O2)C(=O)NCCN1CCCCCC1 (stereo not drawn) returned CYP2C9 act inactive, CYP2C9 inh inactive, Mac1 fbg inh inactive, CYP2C19 inh inactive, CD11b adhes enh inactive and CYP2C19 activ inactive.
Screening CC(C)(C)C(=O)C(Cc1ccccc1Cl)n1cncn1 (stereo not drawn) returned CYP2C9 act inactive, CYP2C9 inh inactive, Mac1 fbg inh inactive, CYP2C19 inh 59.5, CD11b adhes enh inactive and CYP2C19 activ inactive.
For O=S(=O)(c1ccc(Cl)cc1)c1snnc1-c1ccccc1 the results were CYP2C9 act inactive, CYP2C9 inh inactive, Mac1 fbg inh inactive, CYP2C19 inh 89.5, CD11b adhes enh inactive and CYP2C19 activ inactive.
`CCC1(C)Cc2c(sc3nc(SCC(=O)O)[nH]c(=O)c23)CO1` (stereo not drawn) gave CYP2C9 act inactive, CYP2C9 inh inactive, Mac1 fbg inh inactive, CYP2C19 inh inactive, CD11b adhes enh inactive and CYP2C19 activ inactive.
Screening COc1ccc(C(C)=O)cc1COC(=O)c1ccc(S(=O)(=O)N2CCOCC2)cc1 returned CYP2C9 act inactive, CYP2C9 inh 93.9, Mac1 fbg inh inactive, CYP2C19 inh 51.4, CD11b adhes enh inactive and CYP2C19 activ inactive.
For O=C(N/N=C/c1ccc(Br)cc1)c1ccccc1-n1cccc1 the results were CYP2C9 act inactive, CYP2C9 inh 54, Mac1 fbg inh inactive, CYP2C19 inh 85, CD11b adhes enh inactive and CYP2C19 activ inactive.
For Cc1cc(NC(=O)Cn2nc(C(F)(F)F)c3c2CCC3)no1 the results were CYP2C9 act inactive, CYP2C9 inh inactive, Mac1 fbg inh inactive, CYP2C19 inh inactive, CD11b adhes enh inactive and CYP2C19 activ inactive.
`CCOc1ccc(S(=O)(=O)NCCCN2CCOCC2)c2ccccc12` gave CYP2C9 act inactive, CYP2C9 inh inactive, CYP2C19 inh 60.4 and CYP2C19 activ inactive.
For CCCCCn1cnc2sc(-c3ccccc3)cc2c1=O the results were CYP2C9 act inactive, CYP2C9 inh 58.3, CYP2C19 inh inactive and CYP2C19 activ inactive.
`CCOc1cccc(C2C(C(=O)c3ccco3)=C(O)C(=O)N2Cc2ccncc2)c1` (stereo not drawn) gave CYP2C9 act inactive, CYP2C9 inh inactive, Mac1 fbg inh inactive, CYP2C19 inh inactive, CD11b adhes enh inactive and CYP2C19 activ inactive.
Cc1ccc(C(=O)Nc2ccc(S(=O)(=O)N3CCc4ccccc43)cc2)o1 was read as CYP2C9 act inactive, CYP2C9 inh 74.1, Mac1 fbg inh inactive, CYP2C19 inh inactive, CD11b adhes enh inactive and CYP2C19 activ inactive.
CC1=C(C(=O)OCc2ccccc2)C(c2cccnc2)c2c(n(C)c(=O)n(C)c2=O)N1 (stereo not drawn) was read as CYP2C9 act inactive, CYP2C9 inh 59.6, CYP2C19 inh 93.6 and CYP2C19 activ inactive.
`CCOC(=O)c1c(NC(=O)C(F)(OC)C(F)(F)F)sc(C(=O)N2CCCCC2)c1C` (stereo not drawn) gave CYP2C9 act inactive, CYP2C9 inh 76, Mac1 fbg inh inactive, CYP2C19 inh inactive, CD11b adhes enh inactive and CYP2C19 activ inactive.
`O=C(NCc1cccnc1)c1ccc(COc2ccccc2Br)o1` gave CYP2C9 act inactive, CYP2C9 inh 61, Mac1 fbg inh inactive, CYP2C19 inh 79, CD11b adhes enh inactive and CYP2C19 activ inactive.
For O=C(Nc1cccc2ncccc12)c1ccc(-c2ccc(Br)cc2)o1 the results were CYP2C9 act inactive, CYP2C9 inh inactive, Mac1 fbg inh inactive, CYP2C19 inh inactive, CD11b adhes enh inactive and CYP2C19 activ inactive.
For Cc1ccnc2c(N3C(=O)C4C5c6ccccc6C(c6ccccc65)C4C3=O)cccc12 (stereo not drawn) the results were CYP2C9 act inactive, CYP2C9 inh inactive, Mac1 fbg inh inactive, CYP2C19 inh inactive, CD11b adhes enh inactive and CYP2C19 activ inactive.
`O=C(Nc1cccnc1)c1ccc(COc2ccccc2Br)o1` gave CYP2C9 act inactive, CYP2C9 inh 60, Mac1 fbg inh inactive, CYP2C19 inh 89, CD11b adhes enh inactive and CYP2C19 activ inactive.
CCN(CC)CCn1c(NCc2ccco2)nc2ccccc21 was read as CYP2C9 act inactive, CYP2C9 inh inactive, CYP2C19 inh inactive and CYP2C19 activ inactive.
Cc1ccc(Cn2cc(/C=N/Nc3ccc([N+](=O)[O-])cn3)c3ccccc32)cc1 was read as Mac1 fbg inh inactive and CD11b adhes enh inactive.
